Pf Dd2 inh: inhibitors of Plasmodium falciparum Dd2 growth; P. falciparum Dd2 growth, SYBR Green, 72 h; Potency, µM (top dose mostly 28.9 µM), for the others: at the highest dose activity, negative = inhibition, usual class: inhibitors; 120,000 compounds, 4.3% hits; AID 1347417; active = well fitted inhibition curve with a large enough effect;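 also: plate controls were DMSO vehicle for no effect and reference drug for full effect; nearly all actives have a fitted effect of over 65% in size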
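Infected erythrocytes (Dd2, 0.3% parasitemia, 2.5% hematocrit final) are added to compound in RPMI-1640/Albumax II medium, grown 72 h at 37C in low oxygen, then lysed with saponin/Triton-X containing SYBR Green and read by fluorescence.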
* hit, by the source's call; i = inactive; [ ] = remark or other dose. Only a selection was taken, and hits are over-represented in it overall. Potency is read from the fitted curve at half-maximal effect.

SMILES	Pf Dd2 inh
Cc1ccc(NCc2cccn2-c2nnc(N3CCC(C(=O)NC(C)C)CC3)s2)cc1	i
COc1cccnc1C(=O)N1CCC(N2CCCC(C(=O)N3CCCC3)C2)CC1 (configuration not stated)	15%
C[C@@H]1CN(C2CCN(Cc3cnn(C)c3C3CC3)CC2)C[C@H](C)O1	1%
O=C(CN1CCCCCC1)N1C[C@@H](CO)[C@H](c2ccncc2)C1	29%
COc1ccc(C(=O)N2CCOCC3(CN(Cc4ccccc4)C3)C2)cc1	-12%[44.1 µM]
CCOc1cc(-c2nnc(SCC(=O)NCc3ccccc3)nc2-c2ccc(OC)c(OCC)c2)ccc1OC	8.9µM*
COc1ccc2c(c1)C=C(CN1CCCC(O)(CN(C)C)C1)CO2 (configuration not stated)	-16%
O=c1c2c(CO)c(-c3ccccc3)nn2ccn1Cc1cc(F)ccc1F	-13%
CC1CCC2(CC1)NC(=O)N(CC(=O)Nc1ccccc1Cl)C2=O (configuration not stated)	-2%
COc1ccc(-c2nn(-c3ccccc3C)cc2CN2C[C@@H](C)O[C@@H](C)C2)cc1F	10µM*
O=C(CSc1nc2c([nH]c3ccccc32)c(=O)n1-c1ccccc1F)Nc1ccccc1C(F)(F)F	10µM*
CO[C@H]1C(=O)N(C(C)C)[C@H]1C1CCN(S(=O)(=O)c2cn(C)cn2)CC1	-16%
Cc1cc(N2CCN(c3cccc(C(F)(F)F)c3)CC2)n2nc(-c3ccccc3C)nc2n1	11µM*
CN1Cc2ccc(NCc3ccccc3)nc2C(C)(C(=O)NC2CCC2)C1 (configuration not stated)	4µM*
COc1ccc(NC(=O)CSc2nncn3c2cc2oc(C)cc23)cc1OC	13%
Nc1nc(C2CC(O)C2)cc(N2CCC(O)(Cn3ccnc3)CC2)n1 (configuration not stated)	-18%
CN(Cc1ccccc1)Cc1cn([C@H]2CO[C@H]3[C@@H]2OC[C@@H]3NCC2CCCCC2)nn1	-30%[44.1 µM]
CN(Cc1ccon1)C(=O)c1ccc2c(c1)[nH]c(=O)n2C1CCC(O)CC1 (configuration not stated)	-4%
O=C(c1ccc(Cl)nc1)N1CCn2c(nn(-c3ccc([N+](=O)[O-])cc3)c2=O)C1	-5%
CC1CCN(c2ccc(NC(=O)c3cccc(Cl)c3)cc2C(=O)O)CC1	3%
O=[S+]([O-])(c1ccccc1)N1CC2(COCCN(c3nccc(C(F)(F)F)n3)C2)C1	21%[44.1 µM]
O=C(c1ccccc1)N1CCN2C(=O)N(Cc3ccccc3)C(=O)[C@H]2C1	i
Cc1ccc(-c2cc(N3CCC(CNC(=O)c4ccc(=O)[nH]c4)CC3)n[nH]2)cc1	13µM*
O=C(CCc1c[nH]c2ccccc12)N1CCC(c2noc(C3CC3)n2)C1 (configuration not stated)	i[5.79 µM]
O=C(NC1CCCCC1)N1CCCCCC1c1nc(-c2ccncc2)no1 (configuration not stated)	-47%
SMILES	Pf Dd2 inh
CC(=O)c1ccc(NC(=O)O[C@@H]2CO[C@H]3[C@@H]2OC[C@@H]3n2nnnc2SCc2ccco2)cc1	6.3µM*
COc1ccc(NC(=O)CSc2nc(-c3ccccc3)nc3cc(=O)[nH]n23)cc1	i
O=C(NCCc1ccc(Cl)cc1)C1CCc2nnc(C3CCN([S+](=O)([O-])c4ccccc4)CC3)n21 (configuration not stated)	5%
COc1ccc(-n2nc(C)c([C@@H]3C=C[C@@H](NCc4ccccc4)C3)c2C)cc1	2.8µM*
C=CCN1CCC2(CCC1=O)CN(c1ccc(C#N)cn1)CCN2C (configuration not stated)	-1%
COCC(=O)NC1CCC12CCN(Cc1cccc(OC)c1)CC2 (configuration not stated)	i
O=C(c1ccsc1)N1CCC2(CC1)CN(c1ccncn1)CC2CO (configuration not stated)	-9%
NC1CCN(C(=O)C2CCN(c3nc(-c4ccccc4)nc4c3CCC4)CC2)C1 (configuration not stated)	-4%
O=C1NCCOCCN(C(=O)NC2CCCCC2)[C@@H]2CCCC[C@H]12	11%
CCN1c2cc(C(=O)N3CCN(c4ccccc4)CC3)ccc2C(=O)N2CCCCC21 (configuration not stated)	i
COC1C(=O)N(CC2CC2)C12CCN(C(=O)Cc1cccc(F)c1)CC2 (configuration not stated)	-21%
O=C(C1CC1)N1CCC2(CC1)CC(=O)N(c1ccccc1)c1ccccc1O2	-14%
O=C(C1CCCC1)N1CC2(CCN(Cc3ccccn3)CC2)Cc2ccccc21	10µM*
COc1ccc(F)c(CN2CCCC(O)(CN(C)Cc3cc(C)on3)C2=O)c1 (configuration not stated)	-5%
O=C([C@H]1C[C@H](Oc2ccccc2)CN1C(=O)c1ccco1)N1CCOCC1	-4%
CN1c2cc(C(=O)N3CCN(c4ccccc4F)CC3)ccc2C(=O)N2CCCCCC21 (configuration not stated)	-9%
COCCOC1CCOC2(CCN(C(=O)c3ccccn3)CC2)C1 (configuration not stated)	13%
C#CCNC(=O)C1CCc2nnc(CNC(=O)NC(C)C)n21 (configuration not stated)	24%
Cc1c(C)n(Cc2ccc(F)cc2)c2ccc(C(=O)N3CCN(c4ccc(Cl)cc4)CC3)cc12	-19%
O=C(c1ccccc1)N1CCC2(CC1)COc1ccccc1NC2=O	7%[44.1 µM]
CCCC(=O)Nc1ccc2nc(SCc3ccc(C)cc3)sc2c1	8.9µM*
CCOC(=O)c1c(C)oc2nc(C)nc(NCCCN3CCN(c4ccccc4)CC3)c12	-13%
CC(=O)N1CC2(Cc3ccccc31)CN([S+](=O)([O-])c1cccc(C(F)(F)F)c1)C2	i
Cc1ccc(CNC(=O)CC2=C3CCCCC3N(C(C)C)C2=O)o1 (configuration not stated)	-28%
O=C(NCCn1cc(SCc2ccccc2)c2ccccc21)c1cccs1	i
SMILES	Pf Dd2 inh
O=C([C@@H]1C[C@H](F)CN1C(=O)Nc1ccc(F)cc1)N1CCCCC1	2%
COc1cccc(-c2cc(C3CCN(C(=O)Nc4ccccc4OC)CC3)[nH]n2)c1	-19%
CCN1c2cc(C(=O)NCc3cc(OC)ccc3OC)ccc2C(=O)N2CCCCC21 (configuration not stated)	-4%
Cn1cccc1C(=O)N[C@H]1C[C@H]2C(=O)Nc3ccc(/C=C/c4ccccc4)cc3C(=O)N2C1	-36%
COc1cccc(NC(=O)NC[C@@H]2C=C(C)[C@H](CC(=O)N3CCN(c4ccccn4)CC3)C[C@H]2C(C)C)c1	13µM*
O[C@@H]1C[C@@H](c2nc(C3CC3)no2)N(Cc2cccs2)C1	-11%[44.1 µM]
CS(=O)(=O)N1CCOc2ccc(CCC(=O)NC3CCS(=O)(=O)C3)cc2C1 (configuration not stated)	19%
O=C(Cn1cc(C(=O)c2ccco2)c2ccccc21)Nc1ccc(Br)cc1	-15%
COCCN1C(=O)CC[C@]2(C(=O)N(C)CCc3ccncc3)CCCC[C@@H]12	-18%
Cc1ccc(-n2c(C)cc(/C=C(\C#N)C(=O)Nc3ccc(C)c(C)c3)c2C)cc1	2%
COC(=O)c1cccc(NC(=S)N[C@H]2CO[C@H]3[C@@H]2OC[C@@H]3n2cc(CC3CCCCC3)nn2)c1	i
C=Cc1ccc(CSc2nc(-c3ccc(C)cc3)nc3c2Cc2c(CO)cnc(C)c2O3)cc1	2.8µM*
CC(=O)c1ccc(NC(=O)c2cc(S(=O)(=O)N3CCCCCC3)cn2C)cc1	8%
CN1c2cc(C(=O)NCc3cccs3)ccc2C(=O)N2CCCCC21 (configuration not stated)	i
Fc1ccccc1CN1CCNc2cnc(Oc3ccccc3)cc2C1	15%[44.1 µM]
COc1ccc(OCCn2cc(C(=O)c3ccco3)c3ccccc32)cc1	1µM*
CCOc1ccccc1NC(=O)N1CCCCCCNC(=O)CC1	4%
COc1ccc(CC(=O)N2CCC(c3n[nH]c(=O)n3Cc3ccc(OC)cc3)CC2)cc1	13µM*

Assay outcomes (PubChem BioAssay)
